# This is a sample that favours compounds with a hit; in the whole collection about 7.3% have one here.
# VACV Venus inh: inhibitors of vaccinia virus (Venus reporter) | Vaccinia virus Venus reporter expression, fluorescence | Potency, µM (titrated, usually from 36.5 µM), for the others: top-dose activity change, negative = inhibition, actives largely listed as inhibitors | actives 0.46% (n = 330,000) | AID 720580; calls by dose curve; tested in A549 cells; note: potency is the fitted concentration of half-maximal effect; nearly all actives have a fitted effect of over 30% in size
# VACV mCherry inh: vaccinia inhibition (mCherry reporter); actives 0.63% (n = 310,000); Potency, µM (doses to about 36.5 µM), without a hit: at the top dose activity change, negative = inhibition, most hits filed as inhibitors; Vaccinia virus mCherry reporter infection, fluorescence; calls by dose curve; tested in A549 cells; note: potency is the fitted concentration of half-maximal effect; nearly all actives have a fitted effect of over 35% in size
# FMDV inh: blocks foot and mouth disease virus. FMDV antiviral cell-based qHTS. Potency, µM (titrated, usually from 57.9 µM), inactives show at the top dose activity change, negative = inhibition, hits mostly inhibitors. actives 1.2% (n = 410,000). AID 1159524; calls by dose curve; tested in HEK293T cells; note: read-out not given here; potency is the fitted concentration of half-maximal effect; nearly all actives have a fitted effect of over 45% in size
# HCV inh: HCV inhibition; Potency, µM (titrated, usually from 41.8 µM), inactives show top-dose activity change, negative = inhibition, actives largely listed as inhibitors; actives 3.4% (n = 340,000); Huh7.5.1 HCVcc-Cre infection, luciferase reporter, 44 h; active = well fitted inhibition curve with a large enough effect; inconclusive = small, poorly fitted or top-dose-only effect, or another doubt; inactive = no such curve, though single readings can be large or run the other way; note: potency is the fitted concentration of half-maximal effect
#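 Infectious HCVcc-Cre (~0.5 moi) was added to cells just after compound, with cells seeded 4 h earlier at 1,000 per well. Luciferase activity after 44 h culture reported infection; substrate was incubated 15 min at room temperature before reading.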
# HCMV inh: blocks human cytomegalovirus replication; HFF cells, HCMV-luciferase reporter, 72 h; hits give low values; activity change, negative = inhibition, % at 57.5 µM; actives 4.5% (n = 410,000); AID 1259415; in the data active = activity change below about -60%; inconclusive = no clear call, values can overlap the other calls; inactive = above about -39%
#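 Inhibition of viral replication was scored as loss of reporter luminescence in HFFs infected with HCMV-luciferase (MOI 1 PFU/cell) for 72 h; compounds tested at 2 doses, normalized to buffer and Salinomycin controls.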
# Numbers without * were called inactive; i = inactive; u = inconclusive; x = no result shown. % is set by controls: 0 for no effect and ±100 for the full control effect.
SMILES,VACV Venus inh,VACV mCherry inh,FMDV inh,HCV inh,HCMV inh
CCN(C1=NS(=O)(=O)c2ccccc21)N(CC)S(=O)(=O)c1ccc(C)cc1,x,x,u,-24%,-69*
Cc1ccc(S(=O)(=O)N(C)c2ccc(C(=O)Nc3ccccn3)cc2)cc1,-10%,-4%,u,-24%,-1
COc1cc2c(cc1NC(=O)CSc1nnnn1-c1ccccc1)oc1ccccc12,-7%,x,-28%,-6%,3
CC(C)(C)NC(=O)CN(C(=O)c1snc(C(=O)NC2CCCCC2)c1N)c1ccc(F)cc1,-14%,-9%,-20%,-5%,-9
Cc1cc(C)cc(NC(=O)c2cccc3c2C(=O)N(C2CCCCC2)C3)c1,-3%,-7%,-16%,16%,-1
COc1ccc(-c2cc(=O)c3c(O)cc(O)cc3o2)cc1,-18%,-28%,20%,13µM*,14
Cc1ccc(Cn2ccn(Cc3ccccc3F)c(=O)c2=O)cc1,5%,2%,10%,x,-10
Cc1ccsc1C(=O)C1CCCN(Cc2cccn2-c2ccccn2)C1 (centres undefined),-27%,-15%,u,-23%,-66*
CCOC(=O)c1cc(C#N)c(SC(C(=O)N2CCCCC2)c2ccccc2)nc1C (centres undefined),-11%,24%,x,x,x
Cc1noc(C)c1CSCC(=O)Nc1cccc(C(F)(F)F)c1,-11%,-2%,19%,5%,-18
CS(=O)(=O)N1CCN=C1SCc1ccc([N+](=O)[O-])cc1,4%,i,-7%,7%,-65*
O=S(=O)(Nc1ccc2c(c1)nc1n2CCN(Cc2ccccc2)C1)c1ccccc1,x,x,u,5.6µM*,-96*
COC(=O)[C@@]1(C#N)CC(=O)N([C@@H](C)c2ccccc2)[C@H]1c1ccc(OC)cc1,x,x,x,x,-3
COCCN=c1scc(-c2cc(OC)c(OC)c(OC)c2)n1/N=C/c1c(C)[nH]c2ccccc12,u,u,u,8.9µM*,44
O=[N+]([O-])c1cccc(-c2ccc(C(=S)N3CCN(c4ccc(F)cc4)CC3)o2)c1,-8%,-11%,-4%,u,-24
COC(=O)[C@H](CCSC)NC(=O)Cn1cnc2c(SC)nc(N)nc21,-6%,i,-20%,13%,-5
Cn1c(SCC(=O)N2c3ccccc3CCc3ccccc32)nnc1-c1cc2ccccc2cc1O,u,-13%,0%,u,-65*
CCn1c2ccccc2c2cc(/C=N/NC(=O)c3ccc(O)cc3)ccc21,u,-25%,-22%,18µM*,-38
O=C(O)c1ccc(/C=C2\SC(=S)N(Nc3ccccc3)C2=O)cc1,7%,u,13%,-20%,-35
O=C(Nc1ccc([N+](=O)[O-])cc1Cl)c1cc(Cl)cc(Cl)c1O,u,8.9µM*,x,x,x
CN1CCC(N(C)c2nc(-c3ccc([N+](=O)[O-])cc3)nc3ccccc23)CC1,10µM*,u,0%,4.5µM*,29
Cn1cc([N+](=O)[O-])c(C(=O)Nc2sc3c(c2C#N)CCC3)n1,x,x,10%,-1%,-101*
Cc1ccc(C)c(N2CCN(C(=O)C3CCN(Cc4nc(-c5cccc(Cl)c5)oc4C)CC3)CC2)c1,u,u,20µM*,x,13
Cc1nc(/C=C\C(=O)O)c2cc(C)oc2n1,-11%,-14%,-17%,-4%,u
COc1cc(OC)c(OC)cc1CN1CCN(Cc2ccc(C(F)(F)F)cc2)CC1,x,x,u,11µM*,15
SMILES,VACV Venus inh,VACV mCherry inh,FMDV inh,HCV inh,HCMV inh
Cc1ccc(N2C(=O)c3ccccc3NC2(C(=O)O)c2ccccc2)cc1Cl (centres undefined),x,x,42%,5%,-98*
COc1ccc(OC)c(C(c2nnnn2C2CCCC2)N2CCc3ccccc3C2)c1 (centres undefined),u,x,-9%,11µM*,-10
O=C(NC1CCCCC1)C(c1cccs1)N(C(=O)c1ccco1)c1ccc2c(c1)OCCO2 (centres undefined),-7%,-14%,5%,u,-61*
CN(C)c1ccc(/C=C/c2cc[n+]([O-])c3ccccc23)cc1,-7%,32%,x,x,x
CCn1c2ccc(F)cc2c2nnc(NN)nc21,-23%,-11%,-8%,-3%,-1
Cc1ccc2c(C(=O)CNc3nccs3)c[nH]c2c1,-13%,-14%,x,x,x
Clc1ccc2[nH]c3c(N4CCC5(CC4)OCCO5)ncnc3c2c1,8.9µM*,8.9µM*,u,13µM*,x
O=C(c1ccccc1-n1cccn1)N1CCOc2c(cc(-c3ncc(C(F)(F)F)cc3Cl)cc2OCC2CCCO2)C1 (centres undefined),-5%,-8%,-22%,x,x
NC(=O)C(c1ccc(F)cc1)c1ccc(C(=O)c2ccccc2)cc1 (centres undefined),x,x,u,8%,u
O=C(Nc1nc(-c2ccccc2)cs1)C1CCCN(S(=O)(=O)c2cccc([N+](=O)[O-])c2)C1 (centres undefined),x,x,-21%,-29%,1
COc1cc(C(O)c2nc3ccccc3s2)cc(OC)c1OC (centres undefined),-29%,u,u,7.1µM*,-36
COc1ccc(CN(C2CCCCC2C)S(=O)(=O)c2ccc(S(=O)(=O)N(C)C)cc2)cc1OC (centres undefined),-13%,-29%,-27%,13%,-79*
CCn1c(=O)cc(OCC(=O)N2CCN(c3ccc(OC)cc3)CC2)c2ccccc21,-15%,-14%,-23%,x,-95*
Cc1ccc(C(=O)CC(=O)c2ccccc2C)c(O)c1,-9%,i,26%,u,u
CCOc1ccc(NS(=O)(=O)c2cc(NC(=O)c3cccc(C)c3)ccc2Cl)cc1,13µM*,u,41%,11µM*,u
CCNC(=O)C1(C)CCN(C(=O)c2ccc(C)c(F)c2)C1 (centres undefined),-6%,i,0%,x,15
Cc1ccc(-c2nc(=Nc3ccccc3)sn2-c2ccccc2)cc1,u,14µM*,x,x,x
CCOc1ccc(S(=O)(=O)N2CCN=C2c2ccccc2)c(C)c1C,u,u,-16%,3%,-20
CCn1nc(C)cc1-c1nnc(SCC(=O)Nc2ccccc2)n1CCCOC,3%,i,-3%,-13%,-9
Cc1cccc(-n2c(SCc3cc(=O)n4ccsc4n3)nc3ccccc32)c1,-12%,-23%,0%,7.9µM*,-6
Cc1cccc(-c2nc(CN3CCCC(C(=O)N4CCN(c5cc(Cl)ccc5C)CC4)C3)c(C)o2)c1 (centres undefined),-14%,-11%,u,x,-23
CN(C)C1CCC(CC2CCc3ccccc32)CC1 (centres undefined),-12%,-15%,x,x,x
CC1CCCC(C)N1/N=C/c1c[nH]c2ccc(Br)cc12 (centres undefined),u,u,-9%,-13%,-78*
CC(=O)N1c2ccc(S(=O)(=O)NCC3CCC(C(=O)Nc4ccc(C)c(C)c4)CC3)cc2CC1C (centres undefined),-28%,-19%,18µM*,x,-17
O=S(=O)(c1ccccc1)c1nc(-c2cccs2)oc1SCc1ccccc1F,-3%,-6%,4%,x,-9
C=CCOc1ccc(CNc2nccs2)cc1OCC,-20%,x,-5%,u,-64*
